Test results published in PubChem BioAssay (NCATS).
Several values for one entry are separate records, joined by “and”; a condition that tells them apart may be missing. Equal entries are not always repeated. Inconclusive results are not listed. Activity calls are given as the source filed them. Calls follow the shape of the full dose curve.

Assay: Primary qHTS to identify inhibitors of SARS-CoV-2 cell entry (AID 1645846); also: nearly all actives have a fitted effect of over 45% in size
Conditions: SARS-CoV-2 pseudovirus cell entry assay, luminescence; activity change, negative = inhibition: at 57.1 µM (top of the series) unless noted; series mostly up to 57.1 µM
Summary of the method: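 Luminescence readout (Bright-Glo luciferase) 48 h after pseudoparticle addition. HEK293-ACE2 cells, 1500/well; compound pre-incubation 1 h; Normalized to spike PP and bald PP.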
Potency is read from the fitted curve at half-maximal effect.

| Compound | activity change, negative = inhibition | Potency | outcome |
| --- | --- | --- | --- |
| CC(C)c1cc2c(cc1S(=O)(=O)O)[C@@]1(C)CCC[C@@](C)(C(=O)O)[C@@H]1CC2 | -22.9% |  |  |
| CC(C)(C)C(=O)C(Oc1ccc(Cl)cc1)n1ccnc1 (stereo not given) |  | 20 µM (active) |  |
| C1CCC(C(CC2CCCCN2)C2CCCCC2)CC1 (stereo not given) |  | 12.6 µM (active) and 17.8 µM (active) |  |
| COc1ccnc2c1CCCCC2S(=O)c1nc2ccccc2[nH]1 (stereo not given) | -18.8% |  |  |
| FC(F)(F)C(Cl)Br (stereo not given) | -18.5% |  |  |
| CN(C)CC/C=C1\c2ccccc2Sc2ccc(Cl)cc21 |  | 20 µM (active) |  |
| CC1(C)S[C@@H]2[C@H](N=CN3CCCCCC3)C(=O)N2[C@H]1C(=O)O | 0.13% |  |  |
| C/C(=C(\CCOP(=O)(O)O)SC(=O)c1ccccc1)N(C=O)Cc1cnc(C)nc1N |  |  | inactive [at 5.25 µM] |
| CCOc1ccc(NC(C)=O)cc1 |  | inactive |  |
| CNC(=O)c1cnn(-c2nc(N)c3ncn([C@@H]4O[C@H](CO)[C@@H](O)[C@H]4O)c3n2)c1 |  | inactive |  |
| CN(C)c1ccc(C(=C2C=CC(=[N+](C)C)C=C2)c2ccc(N(C)C)cc2)cc1 |  | 2.24 µM (active) and 2.51 µM (active) |  |
| O=c1c(-c2ccccc2)c1-c1ccccc1 |  | 31.6 µM (active) |  |
| Cc1cc(C(C)(C)C)c(O)c(C)c1CC1=NCCN1 | -17.1% | inactive |  |
| Nc1ccc2cc3ccc(N)cc3nc2c1 |  | 7.94 µM (active) |  |
| COc1cccc2c1C(=O)c1c(O)c3c(c(O)c1C2=O)C[C@@](O)(C(C)=O)C[C@@H]3O[C@H]1C[C@H](N)[C@H](O)[C@H](C)O1 | -92.1% and -98% |  |  |
| NC(=O)C1(N2CCCCC2)CCN(CCCC(=O)c2ccc(F)cc2)CC1 | 3.21% |  |  |
| C#CCN(C)Cc1ccccc1 |  | inactive |  |

| Compound | activity change, negative = inhibition | Potency | outcome |
| --- | --- | --- | --- |
| COc1ccc(-c2nc3ccc(C4=NNC(=O)CC4C)cc3[nH]2)cc1 (stereo not given) | -33% |  |  |
| [O-][n+]1ccccc1SSc1cccc[n+]1[O-] | -95.2% [at 27.1 µM] |  |  |
| CCCCCN=C(N)N/N=C/c1c[nH]c2ccc(OC)cc12 |  | 22.4 µM (active) |  |
| Cc1ccc(Nc2c(F)cccc2Cl)c(CC(=O)O)c1 |  | inactive |  |
| O=C(Nc1ccc([N+](=O)[O-])cc1Cl)c1cc(Cl)ccc1O |  | 2.51 µM (active) and 8.91 µM (active) |  |
| FC(F)(F)C(F)(F)C(F)(F)C(F)(F)C(F)(F)C(F)(F)C(F)(F)C(F)(F)Br | -12.9% |  |  |
| COc1ccc(CCN2CCC(Nc3nc4ccccc4n3Cc3ccc(F)cc3)CC2)cc1 |  | 10 µM (active) |  |
| Oc1c(Cl)cc(Cl)cc1Sc1cc(Cl)cc(Cl)c1O |  | 20 µM (active) |  |
| O[C@@H](COc1cccc2ncccc12)CN1CCN(C2c3ccccc3[C@@H]3[C@H](c4ccccc42)C3(F)F)CC1 (stereo not given in full) |  | 28.2 µM (active) |  |
| CCCCCOc1ccc(C2SC(=O)NC2=O)cc1OCC (stereo not given) | -11.6% |  |  |
| Nc1ccc(S(=O)(=O)Nc2nccs2)cc1 | 4.2% |  |  |
| CC1(C)O[C@@H]2C[C@H]3[C@@H]4C[C@H](F)C5=CC(=O)CC[C@]5(C)[C@H]4[C@@H](O)C[C@]3(C)[C@]2(C(=O)CO)O1 |  | inactive |  |
| Oc1c(Cl)cc(Cl)c(Cl)c1Cc1c(O)c(Cl)cc(Cl)c1Cl |  | 3.16 µM (active) |  |
| CCCCCCCCCCCCCCCCCCNC(=O)OC1CCN(C(=O)OC[C@H](COC(=O)N(Cc2cccc[n+]2CC)C(=O)c2ccccc2OC)OC)CC1 |  | 10 µM (active) |  |
| Clc1ccc(C(Cn2ccnc2)OCc2c(Cl)cccc2Cl)c(Cl)c1 (stereo not given) |  | 31.6 µM (active) |  |
| C[C@@H]1CCC[C@H](C)N1CCCC(O)(c1ccccc1)c1ccccn1 (stereo not given in full) | -1.1% |  |  |
| O=[N+]([O-])c1nccn1CO[C@@H](CO)[C@H](O)CO |  | inactive |  |
